Data taken from PubChem BioAssay (Tox21).
Values joined by “and” are separate entries in the source; they are usually repeats but may differ in a detail not shown here. Equal values may be shown once. Inconclusive results are not listed. Where a call stands in place of a potency, no number is given. Where a structure was tested more than once in an assay, its records may differ in their call. Active and inactive are the calls of the source. Unless noted, the call rests on the fitted dose curve.

Legend:
[1] = Nuclear factor erythroid 2-related factor 2/antioxidant responsive element (Nrf2/ARE) small molecule agonists: luciferase reporter gene qHTS assay in human keratinocytes (AID 1919969); further: nearly all actives have a fitted effect of over 35% in size; further: potency means the concentration at half of the fitted maximal effect
[2] = target: Gonadotropin-releasing hormone receptor (Homo sapiens) (UniProt P30968); assay: Human gonadotropin-releasing hormone receptor (GnRHR) small molecule agonists, calcium flux assay in GnRHR-HEK293 cells (AID 1920063); further: nearly all actives have a fitted effect of over 35% in size
Gonadotropin-releasing hormone receptor (Homo sapiens), sequence (P30968 whole entry, looked up): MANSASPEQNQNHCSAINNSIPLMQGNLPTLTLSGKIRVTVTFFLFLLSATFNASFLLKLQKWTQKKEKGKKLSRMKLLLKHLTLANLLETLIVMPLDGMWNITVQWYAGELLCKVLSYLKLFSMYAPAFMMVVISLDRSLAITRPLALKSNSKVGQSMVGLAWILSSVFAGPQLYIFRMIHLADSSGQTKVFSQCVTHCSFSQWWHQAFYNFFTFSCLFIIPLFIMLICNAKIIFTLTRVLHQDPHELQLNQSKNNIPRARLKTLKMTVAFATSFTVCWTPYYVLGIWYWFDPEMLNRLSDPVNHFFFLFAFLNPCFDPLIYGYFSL
Summary of the method: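 Stable human GnRHR HEK293 line. 18 h plating, then calcium dye for 1 h at 37 C. Agonist-mode compound addition from DMSO stocks; fluorescence monitored 3 min.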

[3] = G protein-coupled receptor (GPCR) small molecule agonists, calcium flux assay: HEK293 wild type cell line counter screen (AID 1920065)
Summary of the method: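 Following 18 h incubation at 37 C/5% CO2, plates got calcium dye for 1 h; compounds, ATP or DMSO were then pinned in and fluorescence followed kinetically (480/540 nm).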

[4] = p53 small molecule agonists, cell-based qHTS assay with human liver microsomes (AID 1963577);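 further: p53 response element beta-lactamase reporter cells with liver microsomes plus NADPH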
Summary of the method: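 With metabolic activation: human liver microsomes (0.5 mg/mL final) plus NADPH (0.5 mg/mL final) added alongside compounds to p53RE-bla cells; 16 h 37 C exposure; beta-lactamase read by LiveBLAzer fluorescence.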

[5] = p53 small molecule agonists, cell-based qHTS assay with rat liver microsomes (AID 1963578)
Summary of the method: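 Metabolic activation by rat liver microsomes and NADPH, each 0.5 mg/mL final, added right after compounds to p53RE-bla reporter cells (4,000/well, plated 5 h earlier). 16 h at 37 C, then LiveBLAzer substrate for 2 h at room temperature in the dark; fluorescence read-out.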

[6] = p53 small molecule agonists, cell-based qHTS assay with human liver microsomes: qHTS cell viability counter screen (AID 1963579); further: nearly all actives have a fitted effect of over 45% in size; further: potency means the concentration at half of the fitted maximal effect
Summary of the method: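 Metabolic activation used human liver microsomes and NADPH, both 0.5 mg/mL final, over 16 hours at 37 C on p53RE-bla cells (4,000/well). Cytotoxicity measured by CellTiter-Glo luminescence, 30 min at room temperature.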

[7] = p53 small molecule agonists, cell-based qHTS assay with rat liver microsomes: qHTS cell viability counter screen (AID 1963580); further: nearly all actives have a fitted effect of over 45% in size; further: potency means the concentration at half of the fitted maximal effect
Summary of the method: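 Cytotoxicity counter screen: intracellular ATP measured by CellTiter-Glo luminescence in the same wells as the beta-lactamase reporter read, on HCT-116 p53RE-bla cells exposed 16 h at 37 C to compounds with rat liver microsomes and NADPH, each 0.5 mg/mL final.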

[8] = p53 small molecule agonists, cell-based qHTS assay: qHTS cell viability counter screen (AID 1963581); further: nearly all actives have a fitted effect of over 45% in size; further: potency means the concentration at half of the fitted maximal effect
Summary of the method: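 qHTS counter screen: 16 h compound exposure at 37 C of p53RE-bla HCT-116 cells (4,000 per well, seeded 5 h prior), cell viability by ATP luminescence.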

[9] = p53 small molecule agonists, cell-based qHTS assay (AID 1963582; active means well fitted activation curve with a large enough effect in the signal ratio in the repeat runs, not every such curve was filed as active; the % refers to the signal ratio)
Summary of the method: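 Measured: fluorescence from cleaved LiveBLAzer substrate. System: p53RE-bla cells, 16 h compound treatment at 37 C, 2 h substrate step at room temperature.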

[10] = target: 5-hydroxytryptamine receptor 2A (Homo sapiens) (UniProt P28223); assay: 5-hydroxytryptamine receptor 2A (HTR2A) small molecule antagonists, cell-based qHTS assay (AID 1963586); further: nearly all actives have a fitted effect of over 45% in size
5-hydroxytryptamine receptor 2A (Homo sapiens), sequence (P28223 whole entry, looked up): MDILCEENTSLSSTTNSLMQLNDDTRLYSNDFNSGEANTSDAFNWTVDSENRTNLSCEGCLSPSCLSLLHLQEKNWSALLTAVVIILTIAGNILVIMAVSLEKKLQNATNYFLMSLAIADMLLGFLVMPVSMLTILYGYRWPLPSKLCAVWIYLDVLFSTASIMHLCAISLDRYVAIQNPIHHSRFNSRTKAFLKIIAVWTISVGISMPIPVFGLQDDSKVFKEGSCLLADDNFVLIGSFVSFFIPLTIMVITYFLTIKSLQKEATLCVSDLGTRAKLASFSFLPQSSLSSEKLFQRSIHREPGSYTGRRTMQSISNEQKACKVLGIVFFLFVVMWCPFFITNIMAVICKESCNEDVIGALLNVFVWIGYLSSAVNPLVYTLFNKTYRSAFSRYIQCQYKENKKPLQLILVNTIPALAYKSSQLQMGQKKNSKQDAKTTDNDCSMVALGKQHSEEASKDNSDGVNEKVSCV
Summary of the method: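 CHO cells stably expressing human HTR2A were plated for 18 h at 37 C, then loaded with calcium dye for 1 h. Compounds were preincubated 5 min at room temperature before DOI (4 nM solution) was added. Kinetic fluorescence was read for 3 min.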

[11] = target: 5-hydroxytryptamine receptor 2A (Homo sapiens) (UniProt P28223); assay: 5-hydroxytryptamine receptor 2A (HTR2A) small molecule agonists, cell-based qHTS assay (AID 1963587); further: nearly all actives have a fitted effect of over 30% in size
Summary of the method: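 CHO cells stably expressing human HTR2A, plated 18 h, loaded with calcium dye 1 h at 37 C. Agonist mode: compounds added and intracellular calcium fluorescence recorded kinetically for 2 min at 1 sec intervals.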

[12] = target: Muscarinic acetylcholine receptor M1 (Homo sapiens) (UniProt P11229); assay: Cholinergic receptor muscarinic 1 (CHRM1) small molecule antagonists, cell-based qHTS assay (AID 1963588); further: nearly all actives have a fitted effect of over 40% in size; further: potency means the concentration at half of the fitted maximal effect
Muscarinic acetylcholine receptor M1 (Homo sapiens), sequence (P11229 whole entry, looked up): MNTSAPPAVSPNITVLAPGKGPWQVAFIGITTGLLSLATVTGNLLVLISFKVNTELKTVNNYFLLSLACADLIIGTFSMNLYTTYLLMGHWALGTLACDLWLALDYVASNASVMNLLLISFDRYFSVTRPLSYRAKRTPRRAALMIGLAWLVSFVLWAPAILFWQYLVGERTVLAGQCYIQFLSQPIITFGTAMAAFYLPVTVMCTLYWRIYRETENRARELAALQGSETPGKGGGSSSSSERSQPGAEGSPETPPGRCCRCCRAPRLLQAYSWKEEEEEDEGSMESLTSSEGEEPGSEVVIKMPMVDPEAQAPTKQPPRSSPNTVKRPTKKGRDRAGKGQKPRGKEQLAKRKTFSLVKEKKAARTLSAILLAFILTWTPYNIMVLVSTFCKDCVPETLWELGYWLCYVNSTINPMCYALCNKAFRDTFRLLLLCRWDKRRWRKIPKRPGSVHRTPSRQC
Summary of the method: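 Compounds were tested at 15 concentrations in three independent runs. Dye-loaded CHRM1-CHO cells were exposed 5 min at room temperature before stimulation by acetylcholine added at 50nM. Intracellular calcium was read kinetically on FDSS for 3 min.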

[13] = target: Muscarinic acetylcholine receptor M1 (Homo sapiens) (UniProt P11229); assay: Cholinergic receptor muscarinic 1 (CHRM1) small molecule agonists, cell-based qHTS assay (AID 1963589); further: nearly all actives have a fitted effect of over 35% in size
Summary of the method: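 Kinetic fluorescence (1 s intervals) of calcium-sensitive dye in human M1 CHO cells after compound addition; cells pre-incubated 18 h at 37 C/5% CO2 and dye-loaded 1 h.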

[14] = cAMP Responsive Elements (CRE) small molecule agonists, cell-based qHTS assay (AID 1963590)
Summary of the method: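 Test agents in DMSO were incubated 3 h at 37 C/5% CO2 with CRE-bla HEK 293T cells seeded 18 h earlier; LiveBLAzer B/G FRET substrate was added and read after 2 h at room temperature.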

[15] = cAMP Responsive Elements (CRE) small molecule antagonists, cell-based qHTS assay (AID 1963591; active means well fitted inhibition curve with a large enough effect in the signal ratio in the repeat runs, not every such curve was filed as active; the % refers to the signal ratio)
Summary of the method: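 Reporter line CRE-bla HEK 293T in dialyzed-FBS DMEM; cells preincubated 18 h, treated 3 h with compound plus NKH477 (0.25 uM final); LiveBLAzer FRET, 2 h RT.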

[16] = target: Beta-2 adrenergic receptor (Homo sapiens) (UniProt P07550); assay: Adrenergic beta2 receptor (ADRB2) small molecule antagonists, cell-based qHTS assay (AID 1963592); further: series mostly up to about 92 µM; nearly all actives have a fitted effect of over 50% in size
Beta-2 adrenergic receptor (Homo sapiens), sequence (P07550 whole entry, looked up): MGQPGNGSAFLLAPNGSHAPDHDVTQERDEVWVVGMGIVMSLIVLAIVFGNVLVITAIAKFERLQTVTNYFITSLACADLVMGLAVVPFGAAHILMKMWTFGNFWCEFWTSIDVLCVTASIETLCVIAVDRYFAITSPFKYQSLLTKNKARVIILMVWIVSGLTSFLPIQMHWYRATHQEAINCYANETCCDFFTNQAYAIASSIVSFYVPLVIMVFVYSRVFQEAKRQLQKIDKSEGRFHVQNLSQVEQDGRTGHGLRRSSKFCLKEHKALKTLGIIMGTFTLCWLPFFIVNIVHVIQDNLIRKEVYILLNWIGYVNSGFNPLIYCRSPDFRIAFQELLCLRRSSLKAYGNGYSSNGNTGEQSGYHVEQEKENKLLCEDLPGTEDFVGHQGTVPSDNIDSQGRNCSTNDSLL
Summary of the method: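 Assay format: CHO-ADRB2 cells, 18-20hr seeding at 37C/5% CO2, then compound plus 1nM isoproterenol agonist mix for 0.5hr RT. Homogeneous time-resolved fluorescence cAMP detection after 1hr, expressed as 665/615 nm ratio.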

[17] = target: Beta-2 adrenergic receptor (Homo sapiens) (UniProt P07550); assay: Adrenergic beta2 receptor (ADRB2) small molecule agonists, cell-based qHTS assay (AID 1963593);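 further: CHO cells stably overexpressing human ADRB2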
Summary of the method: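 CHO cells stably over-expressing ADRB2 were plated overnight at 37C, then dosed with compounds plus a stimulation mix containing 100uM IBMX and 25uM Ro-20-1724 for 0.5hr at room temperature. cAMP was measured by HTRF competition, 1hr.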

[18] = target: D(2) dopamine receptor (Homo sapiens) (UniProt P14416); assay: Dopamine D2 receptor (DRD2) small molecule agonists, cell-based qHTS assay (AID 1963594); further: nearly all actives have a fitted effect of over 35% in size
D(2) dopamine receptor (Homo sapiens), sequence (P14416 whole entry, looked up): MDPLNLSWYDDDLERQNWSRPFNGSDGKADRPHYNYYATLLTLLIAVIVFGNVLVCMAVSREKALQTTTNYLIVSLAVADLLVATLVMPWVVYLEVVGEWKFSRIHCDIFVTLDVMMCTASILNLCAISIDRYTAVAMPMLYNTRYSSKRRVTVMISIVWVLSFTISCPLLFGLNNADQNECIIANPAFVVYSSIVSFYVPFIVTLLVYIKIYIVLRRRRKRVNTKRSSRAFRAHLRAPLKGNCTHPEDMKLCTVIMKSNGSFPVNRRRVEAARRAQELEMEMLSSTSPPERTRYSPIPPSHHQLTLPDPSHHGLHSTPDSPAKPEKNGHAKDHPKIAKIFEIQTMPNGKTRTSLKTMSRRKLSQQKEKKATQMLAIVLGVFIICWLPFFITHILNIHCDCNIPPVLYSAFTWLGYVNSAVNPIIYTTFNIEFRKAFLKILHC
Summary of the method: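 HEK293 cells stably expressing human DRD2, pre-treated with PDE inhibitor Ro20-1724 (0.1 mM final) and compound 10 min at room temperature, then stimulated with NKH477 (200nM […]) for 30 min. cAMP read by HTRF (665/620 nm).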

[19] = target: D(2) dopamine receptor (Homo sapiens) (UniProt P14416); assay: Dopamine D2 receptor (DRD2) small molecule antagonists, cell-based qHTS assay (AID 1963595; active means well fitted inhibition curve with a large enough effect in the signal ratio in the repeat runs, with a control signal flat; the % refers to the signal ratio; further: potency means the concentration at half of the fitted maximal effect)
Summary of the method: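 Readout: HTRF cAMP, cAMP-d2 competing with cellular cAMP for anti-cAMP cryptate, read after 1 h. Cells: DRD2-HEK293. Conditions: 0.1 mM Ro20-1724, 12 nM quinpirole, 200 nM NKH477, 30 min RT.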

[20] = target: KiSS-1 receptor (Homo sapiens) (UniProt Q969F8); assay: Human kisspeptin (KISS1R) small molecule agonists, calcium flux assay in KISS1R-HEK293 cells (AID 1920064; active means well fitted activation curve with a large enough effect in the repeat runs)
KiSS-1 receptor (Homo sapiens), sequence (Q969F8 whole entry, looked up): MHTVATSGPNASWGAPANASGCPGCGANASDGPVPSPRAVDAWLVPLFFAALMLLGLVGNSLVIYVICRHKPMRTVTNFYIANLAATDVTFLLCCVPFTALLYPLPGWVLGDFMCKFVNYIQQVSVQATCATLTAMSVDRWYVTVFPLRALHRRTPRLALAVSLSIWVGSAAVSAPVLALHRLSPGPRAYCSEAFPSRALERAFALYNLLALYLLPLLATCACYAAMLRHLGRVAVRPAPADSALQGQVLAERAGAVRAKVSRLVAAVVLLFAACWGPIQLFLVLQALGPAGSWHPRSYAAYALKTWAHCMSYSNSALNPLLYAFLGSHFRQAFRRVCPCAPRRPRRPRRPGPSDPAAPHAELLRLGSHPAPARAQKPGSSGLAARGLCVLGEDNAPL
Summary of the method: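 After overnight (18 h) culture at 37 C/5% CO2, human KISS1R-HEK293 cells received calcium dye for 1 h, then test compound; emission at 540 nm (excitation 480 nm) was tracked for 3 min.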

Structure (SMILES) | Potency [1] | Potency [2] | Potency [3] | Potency [4] | Potency [5] | Potency [6] | Potency [7] | Potency [8] | Potency [9] | Potency [10] | Potency [11] | Potency [12] | Potency [13] | Potency [14] | Potency [15] | Potency [16] | Potency [17] | Potency [18] | Potency [19] | Potency [20]
c1ccc2cc(Nc3ccc(Nc4ccc5ccccc5c4)cc3)ccc2c1 | inactive | inactive | inactive | inactive | inactive | inactive | inactive | inactive | inactive | inactive | inactive | inactive | inactive | inactive | inactive | inactive | inactive | inactive | inactive | 
CCCCCCCCCCCCCCCCCC(=O)OCC(O)CO (centres undefined) | inactive | inactive | inactive |  |  | inactive | inactive | inactive |  | inactive | inactive | inactive | inactive | inactive |  | inactive | inactive |  | inactive | 
O=c1c(-c2ccc(O)cc2)coc2cc(O)cc(O)c12 | inactive and 15 µM (active) | inactive | inactive |  | inactive | inactive | 16 µM (active) |  | inactive |  |  |  |  | inactive |  |  |  | inactive | inactive | inactive
CC1=CC2C3CC(C=C3C)C2C1 (centres undefined) | inactive | inactive | inactive |  |  | inactive | inactive | inactive |  | inactive | inactive | inactive | inactive | inactive | inactive | inactive |  | inactive | inactive | inactive
CN(C)c1ccc(C(=C2C=CC(=[N+](C)C)C=C2)c2ccccc2)cc1 | 1.22 µM (active) | inactive | inactive | inactive |  | 14.5 µM (active) [middle of 4 runs] |  | 4.08 µM (active) and 3.97 µM (active) |  | inactive | inactive | 4.72 µM (active) and inactive and 18.3 µM (active) | inactive |  |  | inactive |  |  | 16.8 µM (active) | inactive
NC(=O)/N=N/C(N)=O | inactive | inactive | inactive | inactive |  | inactive | inactive | inactive | inactive | inactive | inactive |  | inactive | inactive | inactive | inactive |  | inactive | inactive | inactive
CCCCN(CCCC)CCCC | inactive |  | inactive | inactive | inactive | inactive | inactive | inactive |  | inactive |  | inactive | inactive | inactive | inactive | inactive | inactive | inactive | inactive | inactive
CCCCCCC(C)(C)S | inactive | inactive | inactive |  |  | inactive | inactive | inactive |  | inactive | inactive | inactive | inactive | inactive | inactive | inactive | inactive | inactive | inactive | inactive
CC(C)(Oc1ccc(Cl)cc1)C(=O)O | inactive | inactive | inactive | inactive | inactive | inactive | inactive |  | inactive |  |  |  |  | inactive | inactive | inactive | inactive | inactive | inactive | inactive
